Test results published in PubChem BioAssay (EPA / NIEHS).
Activity calls are given as the source filed them. The calls were made as follows: active = hit-call score of the fitted dose curve at least 0.9, where 1 is the maximum; inactive = score below 0.9.

What follows are molecules tested against Paired box protein Pax-6 (Homo sapiens) (UniProt P26367) (assay: ATG_Pax6_CIS: Attagene CIS-FACTORIAL HepG2 Assay for human Paired Box 6 (PAX6) (AID 2282956)). Details: HepG2 CIS-FACTORIAL PAX6 reporter transcription, RNA readout; actives raise or lower the signal.
Paired box protein Pax-6 (Homo sapiens), sequence (P26367 whole entry, looked up): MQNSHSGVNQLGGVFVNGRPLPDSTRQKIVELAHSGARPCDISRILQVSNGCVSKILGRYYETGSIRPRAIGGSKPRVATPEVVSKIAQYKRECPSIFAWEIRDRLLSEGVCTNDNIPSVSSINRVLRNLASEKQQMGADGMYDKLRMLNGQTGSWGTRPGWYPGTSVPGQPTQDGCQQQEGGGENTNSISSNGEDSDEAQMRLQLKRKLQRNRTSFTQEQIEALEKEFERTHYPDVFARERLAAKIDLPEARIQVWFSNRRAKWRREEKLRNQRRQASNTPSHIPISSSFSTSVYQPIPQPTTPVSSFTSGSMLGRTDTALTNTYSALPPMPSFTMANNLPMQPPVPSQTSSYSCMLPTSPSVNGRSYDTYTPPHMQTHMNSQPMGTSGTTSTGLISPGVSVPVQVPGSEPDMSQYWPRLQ
Description: ATG_CIS is a cell-based, multiplexed-readout assay that uses HepG2, a human liver cell line, with measurements taken at 24 hours after chemical dosing in a 24-well plate.ATG_Pax6_CIS is one of 52 assay component(s) measured or calculated from the ATG_CIS assay. It is designed to make measurements of mRNA induction, a form of inducible reporter, as detected with fluorescence intensity signals by Reverse transcription polymerase chain reaction (RT-PCR) and Capillary electrophoresis technology.Data from the assay component ATG_Pax6_CIS was analyzed into 1 assay endpoint. This assay endpoint, ATG_Pax6_CIS, was analyzed with bidirectional fitting relative to DMSO as the negative control and baseline of activity. Using a type of inducible reporter, measures of mRNA for gain or loss-of-signal activity can be used to understand the reporter gene at the transcription factor-level as they relate to the gene PAX6. Furthermore, this assay endpoint can be referred to as a primary readout, because this assay has produced multiple assay endpoints where this one serves a reporter gene function. To generalize the intended target to other relatable targets, this assay endpoint is annotated to the dna binding intended target family, where the subfamily is paired box protein.
Human liver HepG2 cells are transiently transfected with multiple reporter transcription units (MRTUs) in 6-well plates using FuGene 6 reagent (Roche; 3 ml FuGene/1 mg DNA). The MRTU constructs are regulated by a cis-regulating element (promoter). […] A major difference between the CIS and TRANS system is that in CIS activities of endogenous TFs are measured, whereas the TRANS assay evaluates changes in activities of exogenous, chimeric NR-Gal4 proteins. […] At the end of 24 hour incubation, total RNA was isolated using TriZol reagent (Invitrogen). The isolated RNA is then reverse-transcribed using oligo(dT) primer and Mo-MLV reverse transcriptase (Invitrogen) with DNAse I (Ambion) treatment for 30 min. The one-tenth of the produced cDNA was amplified by PCR using Taq DNA polymerase (Invitrogen) and two reporter sequence-specific primers. The PCR products were fluorescently labeled by primer extension with 6-arboxyfluorescein (6-FAM) 5'-labeled reporter sequence-specific primer (2 min at 95 C, 20 s at 68 C and 10 min at 72 C) and these products were digested with 5U of HpaI (New England Biolabs) for 2h at 37 C. The fragments were purified using Qiaquick PCR columns (Qiagen), analyzed on an ABI 3130xL genetic analyzer (Applied Biosystems) with peak positions identified by using a set of X-rhodamine (ROX)-labeled MapMarker1000 molecular weight standards (BioVentures). The raw capillary electrophoresis data was processed using Attagraph software (Attagene).
In the case of `C#CC1(O)CCCCC1`, the outcome is reported as “inactive”. With `C[C@]12CC[C@H]3[C@@H](CC[C@@]45O[C@@H]4C(O)=C(C#N)C[C@]35C)[C@@H]1CC[C@@H]2O` the AC50 was 44.2 µM (active). With `N#CC(c1ccccc1)c1ccccc1` the outcome was “inactive”. `CN(C)N` was tested, and the outcome was “inactive”. For `CC(=O)C=Cc1ccccc1`, the AC50 was 130 µM (active). In the case of `CCCCNP(N)(N)=S`, the outcome is reported as “inactive”. For `O=C1C=CC(=O)C=C1`, the outcome was “inactive”. For `O=P(O)(Oc1ccccc1)Oc1ccccc1`, the outcome was “inactive”. With `C[N+](C)(C)CC(=O)[O-]` the outcome was “inactive”. With `c1ccc(Nc2ccc3ccccc3c2)cc1` the outcome was “inactive”. With `CCC[N+](=O)[O-]` the outcome was “inactive”. With `Oc1cc(Cl)ccc1Cl` the outcome was “inactive”. For `C=CC(=O)OCCO`, the outcome was “inactive”. In the case of `O=CNC(N1CCN(C(NC=O)C(Cl)(Cl)Cl)CC1)C(Cl)(Cl)Cl` (stereo not given), the outcome is reported as “inactive”. `C=CC(=O)OC` was tested, and the outcome was “inactive”. In the case of `CCOC(=O)N(C)N=O`, the outcome is reported as “inactive”. For `CCOP(=O)(OCC)Oc1ccc([N+](=O)[O-])cc1`, the outcome was “inactive”. With `c1ccc(P(c2ccccc2)c2ccccc2)cc1` the outcome was “inactive”. With `CCC(C)c1cc([N+](=O)[O-])cc([N+](=O)[O-])c1OC(=O)C=C(C)C` (stereo not given) the AC50 was 37.1 µM (active). `O=C=Nc1ccccc1` was tested, and the outcome was “inactive”. For `CCCCOP(=O)(O)OCCCC`, the outcome was “inactive”. With `CC1OC(C)OC(C)O1` (stereo not given) the outcome was “inactive”. In the case of `CCOC(=O)COc1ccc(Cl)cc1Cl`, the outcome is reported as “inactive”. For `CCNCC`, the outcome was “inactive”. For `c1ccc2c(c1)CCCC2`, the outcome was “inactive”. In the case of `O=C(O)CCCc1ccc(N(CCCl)CCCl)cc1`, the outcome is reported as “inactive”. `Nc1cc(Cl)cc(Cl)c1` was tested, and the outcome was “inactive”. `N#Cc1cccc(C#N)c1` was tested, and the outcome was “inactive”. In the case of `[CH3][Sn]([Cl])([Cl])[Cl]`, the outcome is reported as “inactive”. With `Nc1ccc([N+](=O)[O-])cc1N` the outcome was “inactive”. In the case of `CN1C[C@H](C(=O)N[C@]2(C)O[C@@]3(O)[C@@H]4CCCN4C(=O)[C@H](Cc4ccccc4)N3C2=O)C=C2c3cccc4[nH]cc(c34)C[C@H]21`, the outcome is reported as “inactive”. In the case of `CC(Cc1ccc(C(C)(C)C)cc1)CN1C[C@@H](C)O[C@@H](C)C1` (stereo not given in full), the outcome is reported as “inactive”. With `CCC(=O)c1ccc(Cl)cc1` the outcome was “inactive”. `CCCCOC(=O)CCC(=O)OCCCC` was tested, and the outcome was “inactive”. In the case of `CCOC(=O)C1OC1(C)c1ccccc1` (stereo not given), the outcome is reported as “inactive”. With `COCC(=O)N(c1c(C)cccc1C)N1CCOC1=O` the outcome was “inactive”. In the case of `Cc1ccc(OP(=O)(Oc2ccc(C)cc2)Oc2ccc(C)cc2)cc1` (tested in a mixture with another compound), the outcome is reported as “inactive”. `O=[N+]([O-])c1cc(C(F)(F)F)c(Cl)c([N+](=O)[O-])c1Cl` was tested, and the AC50 was 2.77 µM (active). In the case of `CC=Cc1ccc2c(c1)OCO2`, the outcome is reported as “inactive”. For `N#Cc1cc(I)c(O)c(I)c1`, the outcome was “inactive”.
